# A selection: hits, their analogues and other compounds. The true share with any hit is near 2.5%.
# UBC13 polyUb: blocks human UBC13 polyubiquitin chain formation. TR-FRET. hit rate 0.47% among 330,000. AID 485273. inhibition, % at 20 µM; in the data active = inhibition above about 45%, passing the limit was not always enough
# Target sequence (P61088 whole entry, looked up): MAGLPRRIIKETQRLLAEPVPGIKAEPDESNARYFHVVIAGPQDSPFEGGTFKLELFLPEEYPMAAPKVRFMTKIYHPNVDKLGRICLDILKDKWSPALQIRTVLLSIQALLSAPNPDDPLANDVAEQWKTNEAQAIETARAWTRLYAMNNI
# MEKK2 mut-MEK5: signal of MEK5 binding to mutant human MEKK2 PB1 domain; bead flow cytometry, Alexa488-MEK5 binding to MEKK2 mutant; percent response, % at 10 µM; hit rate 0.35% among 290,000; AID 1530; in the data active = percent response above about 24%, passing the limit was not always enough
# MEKK3 PB1 HTS: MEKK3-MEK5 PB1 interaction, increase or decrease; hit rate 1.4% among 290,000; Q99759; binding response (% of control), % at 10 µM; AID 1529; bead-based flow cytometry, Alexa488-MEK5 binding to MEKK3; actives lie on both sides; 0 = blocked by unlabeled MEK5, 100 = vehicle;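 active = binding response more than 3 SD above or below the average of its plate-row segment, actives on both sides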;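 also: Alexa488 bead fluorescence after subtracting the streptavidin-only scavenger bead signal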
# Rce1 inhib: blocks yeast Ras-converting enzyme; calls only; AID 2563; hit rate 0.27% among 290,000; Q03530; yeast membranes, quenched prenylated peptide cleavage fluorescence;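 active = fall in fluorescence gain of 50% or more versus controls, with final raw signal at or below 3038400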
# Target sequence (Q03530 whole entry, looked up): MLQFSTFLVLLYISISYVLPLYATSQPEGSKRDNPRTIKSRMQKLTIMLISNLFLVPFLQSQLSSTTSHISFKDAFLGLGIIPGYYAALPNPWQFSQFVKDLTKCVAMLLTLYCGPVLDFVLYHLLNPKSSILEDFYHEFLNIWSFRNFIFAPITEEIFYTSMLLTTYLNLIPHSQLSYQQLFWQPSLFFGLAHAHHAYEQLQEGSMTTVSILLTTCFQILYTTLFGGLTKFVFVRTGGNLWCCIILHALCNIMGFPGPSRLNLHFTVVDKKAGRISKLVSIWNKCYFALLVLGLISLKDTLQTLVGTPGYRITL
# MEKK2 WT-MEK5: raises or lowers MEK5 binding to wildtype human MEKK2 PB1 domain. bead flow cytometry, Alexa488-MEK5 binding to MEKK2 WT; actives lie on both sides. hit rate 1.1% among 290,000. binding response (% of control), % at 10 µM; in the data active = binding response below about 67% or above about 130%
# MEKK2wt confirm: raises or lowers MEK5 binding to wildtype human MEKK2, retest; hit rate 2.4% among 5,900; bead flow cytometry, Alexa488-MEK5 binding to MEKK2 WT; actives lie on both sides; shares compounds with MEKK3 PB1 HTS; binding response (% of control), % at 10 µM; in the data active = binding response below about 16% or above about 210%; inactive = in between
# MEKK2mut-MEK5: signal of MEK5 binding to mutant human MEKK2, retest; shares compounds with MEKK3 PB1 HTS; bead flow cytometry, Alexa488-MEK5 binding to MEKK2 mutant; percent response, % at 10 µM; hit rate 2% among 5,900; AID 1893; in the data active = percent response mostly above about 71%, no sharp cut-off; inactive = mostly below about 38%;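 also: higher means compound restores mutant binding toward wildtype level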
# MEKK3-MEK5 inh: MEKK3-MEK5 PB1 inhibition, single concentration confirmation | shares compounds with MEKK3 PB1 HTS | bead flow cytometry, Alexa488-MEK5 binding to MEKK3; stronger effect = lower value | binding response (% of control), % at 10 µM | hit rate 1.8% among 5,900 | AID 1894;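 active = binding response below 72% of control, or above a set upper limit, though filed actives all read lower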
# Numbers stand for hits; – = inactive; · = not tested or not shown; + = active, no number; [ ] = dose if it differs, or a comment.
SMILES,UBC13 polyUb,MEKK2 mut-MEK5,MEKK3 PB1 HTS,Rce1 inhib,MEKK2 WT-MEK5,MEKK2wt confirm,MEKK2mut-MEK5,MEKK3-MEK5 inh
CCN1CCN(c2ccc(S(=O)(=O)N3CCCCC3)cc2NC(=O)/C=C/c2cc(OC)ccc2OC)CC1,–,25.0,–,–,174.0,–,–,–
Cc1onc(-c2ccccc2)c1C(=O)NCc1ccc2c(c1)OCO2,–,–,–,–,-6.0[inhibitor],–,–,–
COc1ccccc1C(=O)Nc1ccnn1C1CCN(CCCc2ccccc2)CC1,–,–,–,–,–,·,·,·
COc1ccc(CN2CCN(C(=O)C3CCN(S(=O)(=O)c4cccs4)CC3)CC2)c(OC)c1OC,–,–,1.0[inhibitor],–,1.0[inhibitor],–,–,–
COc1ccc(C(=O)CCN2CCc3cc(OC)c(OC)cc3C2)cc1,–,–,1.0[inhibitor],–,1.0[inhibitor],–,–,–
CCN(CC)S(=O)(=O)c1ccc(C(=O)/C=C/c2ccc(-c3ccc([N+](=O)[O-])cc3)o2)cc1,–,–,–,–,37[inhibitor],–,–,–
CC1CC(C)(C)CC2(C1)NC(=O)N(CC(=O)NC1CCCc3ccccc31)C2=O (configuration not stated),–,–,–,–,–,·,·,·
COc1ccc(-c2csc(N(CCCN(C)C)C(=O)c3ccc(F)cc3)n2)cc1,–,25,–,–,140,–,–,–
Cc1cc(NC(=O)CSc2nc(-c3cccs3)cc(C(F)(F)F)n2)no1,–,–,–,–,-7.0[inhibitor],–,–,–
Cc1c(C(=O)NC2CCCc3ccccc32)oc2ccc(S(=O)(=O)N3CCOCC3)cc12 (configuration not stated),–,–,82.0[inhibitor],–,–,–,–,–
CC(=O)OCC1=C(C(=O)O)N2C(=O)[C@@H](NC(=O)CSc3ccncc3)[C@H]2SC1,–,·,·,·,·,·,·,·
Cc1[nH]c2ccccc2c1/C=C/c1nc2ccccc2c(=O)n1-c1cccc([N+](=O)[O-])c1,–,–,–,–,–,·,·,·
CCCOc1ccc(C2=NNC(c3cccs3)=Nc3ccc(OC)cc32)cc1,–,–,141.0,–,–,–,–,–
C/C(=N\OC(=O)c1c(-c2ccccc2Cl)noc1C)c1ccncc1,–,–,48[inhibitor],–,–,–,–,–
CCN(CC)CCNC(=O)c1cc2c(-c3cccc(OC)c3)nn(C)c2s1,–,–,–,–,–,·,·,·
CC(=O)C1=C(C)NC(=O)NC1c1ccc(Cl)cc1 (configuration not stated),–,–,–,–,–,·,·,·
O=C1CCCN1CCCNS(=O)(=O)c1ccc(F)c(F)c1,–,–,–,–,–,·,·,·
O=C(CSc1nc2ccccc2s1)Nc1ccc2c(c1)OCO2,–,–,158.0,–,–,–,–,–
O=C(Cc1c[nH]c2ccccc12)N/N=C/c1ccc(F)cc1,–,–,139,–,–,–,–,–
COc1ccc(C(=O)NCC(=O)OCC(=O)NCCC2=CCCCC2)cc1,–,–,–,–,–,·,·,·
O=C(NCCC1=CCCCC1)C(=O)c1c[nH]c2ccccc12,–,–,133,–,–,–,–,–
CCCCCCn1c(N2CCC(C(N)=O)CC2)nc2c1c(=O)n(C)c(=O)n2C,–,–,2.0[inhibitor],–,2.0[inhibitor],–,–,–
Cc1cccc(NC(=O)C2CCN(S(=O)(=O)c3ccc4c(c3)NC(=O)CO4)CC2)c1,–,–,–,–,–,·,·,·
CCCCCC(=O)Nc1cccc(C2=NOC3(C2)C[C@H](C(N)=O)N(C(=O)COc2ccc(Cl)cc2)C3)c1 (some centres not stated),–,–,3.0[inhibitor],–,6.0[inhibitor],–,–,–
Cc1ccn(CC(=O)N2CCCC(N3CCN(c4ccccc4F)CC3)C2)n1 (configuration not stated),–,–,–,–,–,·,·,·
SMILES,UBC13 polyUb,MEKK2 mut-MEK5,MEKK3 PB1 HTS,Rce1 inhib,MEKK2 WT-MEK5,MEKK2wt confirm,MEKK2mut-MEK5,MEKK3-MEK5 inh
CC(=O)c1ccc(N=C2C(=O)Nc3ccccc32)cc1,–,–,56[inhibitor],–,20[inhibitor],–,–,–
CCOCC(=O)Nc1cc(C(F)(F)F)ccc1Oc1cccc(Br)c1,–,–,–,–,–,·,·,·
Cc1ccccc1-n1c(SCc2c(C)noc2C)nnc1-c1cccnc1,–,30,–,–,28[inhibitor],–,–,–
CN1CCN(CC(O)COc2ccc(C34CC5CC(CC(C5)C3)C4)cc2)CC1 (configuration not stated),·,56.0,–,·,235.0,–,81.0,–
CC(=O)OCC1=C(C(=O)O)N2C(=O)C(NC(=O)c3ccc(F)cc3)C2SC1 (configuration not stated),–,–,139,–,–,–,–,–
CC1=N/C(=C/c2cc(Br)cc(Br)c2O)C(=O)O1,–,–,–,–,–,·,·,·
COc1ccc(N2C(=O)/C(=C/c3ccc([N+](=O)[O-])cc3)C=C2c2ccccc2)cc1,–,–,76[inhibitor],–,-10,–,–,–
C#CCOCCOCCOCCNc1nc(N2CCN(C(=O)[C@H]([C@@H](C)CC)n3cc([C@@H](N)CO)nn3)CC2)nc(N2CCN(C(=O)[C@H]([C@@H](C)CC)n3cc([C@@H](N)CC(C)C)nn3)CC2)n1,–,–,–,–,139,–,–,–
NC(=O)N/N=C/c1coc2ccc(O)cc2c1=O,–,–,45[inhibitor],–,–,–,–,–
O=C(CN1CCC(O)(c2cccc(F)c2)CC1)NCCc1c[nH]c2ccccc12,–,–,–,–,178,–,–,–
CCCNC(=O)CSc1nc(-c2cccs2)cc(C(F)(F)F)n1,–,–,–,–,–,·,·,·
CCC(C)N(C(=O)COc1ccccc1C#N)C1CCS(=O)(=O)C1 (configuration not stated),–,·,·,–,·,·,·,·
Cc1c(C(=O)N2CCN(C)CC2)oc2ccc(S(=O)(=O)N3CCOCC3)cc12,–,–,2.0[inhibitor],·,2.0[inhibitor],–,–,–
O=C(c1ccco1)N1CCN(CCCCOc2ccc(F)cc2)CC1,–,–,–,–,–,·,·,·
O=C(CCSc1ccc(Cl)c(Cl)c1)NC12CC3CC(CC(C3)C1)C2,–,–,–,–,–,·,·,·
COc1cccc(-c2ccc(NC(=O)C3CCCN(Cc4cnn(C(C)C)c4)C3)cc2)c1 (configuration not stated),–,–,–,–,147,–,–,–
COc1ccccc1OC(C)C(=O)N1CCC(Cc2ccccc2)CC1 (configuration not stated),–,–,–,·,–,·,·,·
COc1ccc(OCc2cc(C(=O)NCCN3CCCc4ccccc43)no2)c(Cl)c1,–,–,–,·,–,·,·,·
CN1CCN(c2nc(Nc3ccc(F)cc3)nc(Nc3ccc(F)cc3)n2)CC1,–,33,–,–,145,–,–,–
CC(=O)c1ccc(OCC(=O)OCC(=O)N(CC(C)C)c2c(N)n(Cc3ccccc3)c(=O)[nH]c2=O)cc1,–,·,·,·,·,·,·,·
COc1ccc(C2/C=C\CN(S(=O)(=O)c3ccc(C)cc3)CC(=O)N2Cc2ccc(F)cc2)cc1 (configuration not stated),–,–,129.0,–,158.0,–,–,–
CN(C(=O)CCl)C1CCCc2ccccc21 (configuration not stated),·,–,–,·,–,·,·,·
O=C(CSc1nc2ccccc2s1)N1N=C(c2cccs2)CC1c1ccc(F)cc1 (configuration not stated),–,–,73[inhibitor],+,–,–,–,–
Cc1ccccc1Sc1ccc(N)cn1,–,·,·,–,·,·,·,·
COc1cc(CNCCO)cc(Cl)c1OCc1ccc(Cl)cc1Cl,–,–,–,–,161,–,–,–

# Source: PubChem BioAssay
